# Results as given in publication PMC7862700, “An all-to-all approach to the identification of sequence-specific readers for epigenetic DNA modifications on cytosine”.
# What was measured:
# Test in all cases: DAPPL (digital affinity profiling via proximity ligation, sequencing); 10 mM Tris-HCl pH 7.5, 50 mM NaCl, 1 mM DTT, 4% glycerol, room temperature, 30 min; GST-TFs on glutathione beads, 16-mer random dsDNA library, 0.1% formaldehyde crosslink after washing; high values mean tight binding
# FEV = target: T1, FEV (Homo sapiens, UniProt Q99581 1-238); details: protein: recombinant; tags: N-terminal GST; dsDNA, one strand shown
# T1 sequence: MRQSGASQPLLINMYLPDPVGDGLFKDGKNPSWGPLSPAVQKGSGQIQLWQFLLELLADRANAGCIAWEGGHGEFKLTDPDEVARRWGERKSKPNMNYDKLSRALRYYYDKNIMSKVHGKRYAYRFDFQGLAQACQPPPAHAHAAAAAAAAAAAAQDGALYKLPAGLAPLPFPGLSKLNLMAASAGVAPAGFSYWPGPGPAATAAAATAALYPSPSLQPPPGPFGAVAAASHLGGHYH
# In short: (§1)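 Beads coated with glutathione captured GST-fused human transcription factors that had been expressed in yeast, and the factors were then given DNA barcodes and pooled with a tag-only sample. The pools were incubated with 200 nmole of a random double-stranded 16-mer DNA library in Tris/NaCl/DTT/glycerol buffer for 30 min at room temperature, washed, crosslinked with 0.1% formaldehyde and proximity-ligated with BsaI/T4 ligase at 37 °C for 1 h. PCR amplification and Illumina NextSeq500 sequencing came last. Binding signal is each hexamer's read frequency for a factor divided by its frequency for the tag-only sample.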
# ETV5 = ETV5 (Homo sapiens, UniProt P41161 1-510); details: protein: recombinant; tags: N-terminal GST; dsDNA, one strand shown
# Chain of ETV5 (P41161 whole entry): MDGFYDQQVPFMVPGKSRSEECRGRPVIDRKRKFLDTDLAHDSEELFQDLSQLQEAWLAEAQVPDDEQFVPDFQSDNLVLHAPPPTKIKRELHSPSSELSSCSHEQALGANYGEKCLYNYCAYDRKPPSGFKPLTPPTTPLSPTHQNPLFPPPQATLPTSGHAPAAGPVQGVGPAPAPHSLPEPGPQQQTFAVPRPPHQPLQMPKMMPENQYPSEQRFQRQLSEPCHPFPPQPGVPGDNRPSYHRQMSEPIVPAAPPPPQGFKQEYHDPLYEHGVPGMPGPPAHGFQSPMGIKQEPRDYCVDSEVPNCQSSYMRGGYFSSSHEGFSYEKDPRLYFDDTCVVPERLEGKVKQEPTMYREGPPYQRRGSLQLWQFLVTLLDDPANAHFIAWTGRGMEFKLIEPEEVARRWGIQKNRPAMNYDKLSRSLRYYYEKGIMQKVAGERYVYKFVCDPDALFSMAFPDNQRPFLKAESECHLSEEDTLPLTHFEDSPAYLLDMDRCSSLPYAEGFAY
# In short: as §1
# HSF1 = HSF1 (Homo sapiens, UniProt Q00613 1-529); details: protein: recombinant; tags: N-terminal GST; chain copies: 3; dsDNA, one strand shown
# Chain of HSF1 (Q00613 whole entry): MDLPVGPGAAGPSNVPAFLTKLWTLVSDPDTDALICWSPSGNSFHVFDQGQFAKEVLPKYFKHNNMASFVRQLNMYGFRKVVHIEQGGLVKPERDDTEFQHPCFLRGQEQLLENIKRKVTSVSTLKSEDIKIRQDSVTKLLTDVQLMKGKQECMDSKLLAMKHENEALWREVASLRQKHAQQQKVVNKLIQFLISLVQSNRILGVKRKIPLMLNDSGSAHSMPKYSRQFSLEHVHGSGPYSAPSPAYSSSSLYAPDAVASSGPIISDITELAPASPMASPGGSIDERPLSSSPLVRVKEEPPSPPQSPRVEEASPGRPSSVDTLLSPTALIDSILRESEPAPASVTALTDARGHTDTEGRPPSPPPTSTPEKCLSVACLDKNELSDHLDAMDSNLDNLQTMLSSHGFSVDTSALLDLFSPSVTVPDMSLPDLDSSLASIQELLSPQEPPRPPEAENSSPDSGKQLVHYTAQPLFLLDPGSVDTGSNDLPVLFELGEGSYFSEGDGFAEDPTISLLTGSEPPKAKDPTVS
# In short: as §1
# SPIC = target: T2, SPIC (Homo sapiens, UniProt Q8N5J4 1-248); details: protein: recombinant; tags: N-terminal GST; dsDNA, one strand shown
# T2 sequence: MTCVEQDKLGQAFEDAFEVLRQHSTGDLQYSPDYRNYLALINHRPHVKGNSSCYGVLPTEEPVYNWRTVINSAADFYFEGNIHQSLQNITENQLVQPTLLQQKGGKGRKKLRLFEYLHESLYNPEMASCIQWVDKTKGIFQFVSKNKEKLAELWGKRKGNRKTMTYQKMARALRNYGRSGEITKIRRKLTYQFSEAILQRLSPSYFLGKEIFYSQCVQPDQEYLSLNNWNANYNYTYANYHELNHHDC
# In short: as §1
# ELF4 = ELF4 (Homo sapiens, UniProt Q99607 1-663); details: protein: recombinant; tags: N-terminal GST; dsDNA, one strand shown
# Chain of ELF4 (Q99607 whole entry): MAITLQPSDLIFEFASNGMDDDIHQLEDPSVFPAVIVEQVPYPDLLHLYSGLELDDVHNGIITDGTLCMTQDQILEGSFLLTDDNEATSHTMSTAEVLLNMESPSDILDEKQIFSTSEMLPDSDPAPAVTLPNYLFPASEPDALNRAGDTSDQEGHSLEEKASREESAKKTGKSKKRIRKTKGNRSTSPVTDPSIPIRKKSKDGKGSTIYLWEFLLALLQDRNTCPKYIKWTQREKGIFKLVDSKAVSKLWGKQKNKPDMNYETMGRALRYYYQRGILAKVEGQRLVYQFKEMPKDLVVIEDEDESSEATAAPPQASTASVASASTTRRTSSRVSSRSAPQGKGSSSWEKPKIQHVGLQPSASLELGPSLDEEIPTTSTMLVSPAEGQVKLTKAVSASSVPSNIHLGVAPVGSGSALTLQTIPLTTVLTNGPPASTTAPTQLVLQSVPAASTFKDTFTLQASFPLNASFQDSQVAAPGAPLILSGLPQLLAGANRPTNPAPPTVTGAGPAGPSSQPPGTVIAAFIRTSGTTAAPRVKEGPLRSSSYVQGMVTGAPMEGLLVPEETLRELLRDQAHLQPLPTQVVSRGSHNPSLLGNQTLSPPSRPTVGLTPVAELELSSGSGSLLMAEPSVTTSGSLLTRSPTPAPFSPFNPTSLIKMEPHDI
# In short: as §1
# ELK4 = target: T3, ELK4 (Homo sapiens, UniProt P28324-2 1-405); details: protein: recombinant; tags: N-terminal GST; dsDNA, one strand shown
# T3 sequence: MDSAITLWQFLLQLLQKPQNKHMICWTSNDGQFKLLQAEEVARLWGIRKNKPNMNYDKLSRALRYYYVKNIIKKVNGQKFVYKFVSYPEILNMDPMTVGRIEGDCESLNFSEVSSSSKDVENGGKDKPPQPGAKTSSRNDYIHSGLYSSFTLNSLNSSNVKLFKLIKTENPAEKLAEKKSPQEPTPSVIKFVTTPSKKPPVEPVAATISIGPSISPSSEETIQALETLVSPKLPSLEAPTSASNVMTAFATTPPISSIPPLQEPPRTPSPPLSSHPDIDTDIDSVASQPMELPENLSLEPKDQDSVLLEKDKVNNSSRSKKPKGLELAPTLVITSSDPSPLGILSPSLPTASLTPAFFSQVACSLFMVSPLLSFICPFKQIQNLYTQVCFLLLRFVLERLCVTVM
# In short: as §1
# ETV2 = target: T4, ETV2 (Homo sapiens, UniProt O00321 1-342); details: protein: recombinant; tags: N-terminal GST; dsDNA, one strand shown
# T4 sequence: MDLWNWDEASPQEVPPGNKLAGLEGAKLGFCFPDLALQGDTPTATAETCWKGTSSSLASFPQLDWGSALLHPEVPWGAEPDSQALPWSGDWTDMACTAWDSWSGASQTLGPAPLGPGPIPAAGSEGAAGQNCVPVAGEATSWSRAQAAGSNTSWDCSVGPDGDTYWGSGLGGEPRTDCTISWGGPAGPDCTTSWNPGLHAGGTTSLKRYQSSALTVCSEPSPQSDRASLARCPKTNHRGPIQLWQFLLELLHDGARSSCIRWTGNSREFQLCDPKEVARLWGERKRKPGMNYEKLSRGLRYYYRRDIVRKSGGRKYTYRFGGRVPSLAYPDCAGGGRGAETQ
# In short: as §1
# ELF3 = target: T5, ELF3 (Homo sapiens, UniProt P78545 1-371); details: protein: recombinant; tags: N-terminal GST; dsDNA, one strand shown
# T5 sequence: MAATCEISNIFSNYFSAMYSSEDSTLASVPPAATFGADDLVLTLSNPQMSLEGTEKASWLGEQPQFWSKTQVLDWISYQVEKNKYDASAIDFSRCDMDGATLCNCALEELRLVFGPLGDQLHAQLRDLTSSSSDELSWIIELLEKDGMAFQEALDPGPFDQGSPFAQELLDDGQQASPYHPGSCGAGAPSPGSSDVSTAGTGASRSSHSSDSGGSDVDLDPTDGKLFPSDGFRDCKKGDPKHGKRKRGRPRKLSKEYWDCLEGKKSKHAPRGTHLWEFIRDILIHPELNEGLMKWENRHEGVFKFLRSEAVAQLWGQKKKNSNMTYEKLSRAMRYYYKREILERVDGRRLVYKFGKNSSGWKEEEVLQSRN
# In short: as §1
# CRX = CRX (Homo sapiens, UniProt O43186 1-299); details: protein: recombinant; tags: N-terminal GST; dsDNA, one strand shown
# Chain of CRX (O43186 whole entry): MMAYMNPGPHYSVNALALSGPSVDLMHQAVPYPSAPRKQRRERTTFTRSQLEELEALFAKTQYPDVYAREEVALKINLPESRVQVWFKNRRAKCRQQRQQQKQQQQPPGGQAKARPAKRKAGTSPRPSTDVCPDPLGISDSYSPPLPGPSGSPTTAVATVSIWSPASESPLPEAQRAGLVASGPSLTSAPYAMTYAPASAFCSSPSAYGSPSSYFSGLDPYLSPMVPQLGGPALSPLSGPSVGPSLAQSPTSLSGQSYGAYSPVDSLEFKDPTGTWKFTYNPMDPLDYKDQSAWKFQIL
# In short: as §1
# ETV1 = ETV1 (Homo sapiens, UniProt P50549 1-477); details: protein: recombinant; tags: N-terminal GST; dsDNA, one strand shown
# Chain of ETV1 (P50549 whole entry): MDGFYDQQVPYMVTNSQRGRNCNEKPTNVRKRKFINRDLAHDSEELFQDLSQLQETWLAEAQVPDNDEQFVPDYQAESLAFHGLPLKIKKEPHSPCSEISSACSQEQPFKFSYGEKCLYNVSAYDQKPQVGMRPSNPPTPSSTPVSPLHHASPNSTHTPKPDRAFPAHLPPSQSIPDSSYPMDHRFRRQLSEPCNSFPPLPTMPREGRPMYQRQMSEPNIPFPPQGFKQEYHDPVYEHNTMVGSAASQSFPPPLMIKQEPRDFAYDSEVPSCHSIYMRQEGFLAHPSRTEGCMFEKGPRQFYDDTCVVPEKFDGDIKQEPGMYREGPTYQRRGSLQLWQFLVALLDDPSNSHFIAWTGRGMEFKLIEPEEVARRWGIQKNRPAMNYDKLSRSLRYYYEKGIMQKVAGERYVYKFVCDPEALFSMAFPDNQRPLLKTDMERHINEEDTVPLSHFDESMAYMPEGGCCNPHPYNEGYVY
# In short: as §1
# ERF = target: T6, ERF (Homo sapiens, UniProt P50548 1-548); details: protein: recombinant; tags: N-terminal GST; dsDNA, one strand shown
# T6 sequence: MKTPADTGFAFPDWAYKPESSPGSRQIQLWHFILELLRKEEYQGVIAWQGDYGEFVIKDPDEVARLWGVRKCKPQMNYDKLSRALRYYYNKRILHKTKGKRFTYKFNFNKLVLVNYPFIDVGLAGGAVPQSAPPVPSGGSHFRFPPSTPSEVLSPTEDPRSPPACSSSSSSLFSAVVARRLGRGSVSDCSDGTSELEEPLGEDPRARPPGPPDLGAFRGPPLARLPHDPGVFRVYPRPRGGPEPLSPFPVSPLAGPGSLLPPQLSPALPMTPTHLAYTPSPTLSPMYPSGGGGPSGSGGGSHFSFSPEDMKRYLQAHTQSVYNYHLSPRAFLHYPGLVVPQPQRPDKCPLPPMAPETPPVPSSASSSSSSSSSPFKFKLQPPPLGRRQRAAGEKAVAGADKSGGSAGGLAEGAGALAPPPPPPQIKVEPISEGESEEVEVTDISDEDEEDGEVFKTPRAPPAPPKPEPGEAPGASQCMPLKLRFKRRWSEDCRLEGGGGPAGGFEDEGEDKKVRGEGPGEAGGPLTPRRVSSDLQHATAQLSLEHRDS
# In short: as §1
# ETV3L = target: T7, ETV3L (Homo sapiens, UniProt Q6ZN32 1-361); details: protein: recombinant; tags: N-terminal GST; dsDNA, one strand shown
# T7 sequence: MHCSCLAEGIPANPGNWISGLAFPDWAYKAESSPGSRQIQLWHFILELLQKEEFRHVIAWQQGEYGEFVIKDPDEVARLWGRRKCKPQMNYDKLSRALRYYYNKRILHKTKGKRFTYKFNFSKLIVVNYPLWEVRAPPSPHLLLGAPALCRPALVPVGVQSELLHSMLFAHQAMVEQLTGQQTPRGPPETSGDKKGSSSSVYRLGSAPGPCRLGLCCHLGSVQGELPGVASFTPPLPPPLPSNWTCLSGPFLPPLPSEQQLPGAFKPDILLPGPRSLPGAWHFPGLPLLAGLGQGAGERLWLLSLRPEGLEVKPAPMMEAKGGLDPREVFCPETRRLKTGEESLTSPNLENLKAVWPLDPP
# In short: as §1
# ETS2 = target: T8, ETS2 (Homo sapiens, UniProt P15036 1-469); details: protein: recombinant; tags: N-terminal GST; dsDNA, one strand shown
# T8 sequence: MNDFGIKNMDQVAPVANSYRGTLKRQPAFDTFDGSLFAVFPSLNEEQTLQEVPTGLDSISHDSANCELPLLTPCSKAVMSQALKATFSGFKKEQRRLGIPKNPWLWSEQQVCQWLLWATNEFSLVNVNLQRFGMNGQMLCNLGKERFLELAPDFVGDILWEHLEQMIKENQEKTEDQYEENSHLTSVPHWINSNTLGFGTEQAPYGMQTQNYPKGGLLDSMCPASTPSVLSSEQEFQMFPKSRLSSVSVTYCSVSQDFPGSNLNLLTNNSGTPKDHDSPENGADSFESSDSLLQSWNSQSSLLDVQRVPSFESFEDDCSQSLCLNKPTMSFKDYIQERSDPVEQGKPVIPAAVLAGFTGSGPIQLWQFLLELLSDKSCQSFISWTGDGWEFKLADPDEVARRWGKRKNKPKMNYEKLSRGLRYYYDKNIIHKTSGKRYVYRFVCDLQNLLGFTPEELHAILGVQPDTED
# In short: as §1
# SPDEF = target: T9, SPDEF (Homo sapiens, UniProt O95238 1-335); details: protein: recombinant; tags: N-terminal GST; dsDNA, one strand shown
# T9 sequence: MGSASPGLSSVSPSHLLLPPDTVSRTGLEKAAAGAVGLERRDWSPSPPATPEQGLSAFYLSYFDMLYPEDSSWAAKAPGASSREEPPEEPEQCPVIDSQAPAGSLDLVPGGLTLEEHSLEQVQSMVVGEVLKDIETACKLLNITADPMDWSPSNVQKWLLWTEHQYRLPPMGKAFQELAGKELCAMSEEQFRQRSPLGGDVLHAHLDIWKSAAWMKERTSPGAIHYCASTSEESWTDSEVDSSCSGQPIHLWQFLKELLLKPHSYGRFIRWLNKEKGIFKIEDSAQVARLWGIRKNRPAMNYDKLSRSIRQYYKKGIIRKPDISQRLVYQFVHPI
# In short: as §1
# ETV7 = target: T10, ETV7 (Homo sapiens, UniProt Q9Y603 1-341); details: protein: recombinant; tags: N-terminal GST; dsDNA, one strand shown
# T10 sequence: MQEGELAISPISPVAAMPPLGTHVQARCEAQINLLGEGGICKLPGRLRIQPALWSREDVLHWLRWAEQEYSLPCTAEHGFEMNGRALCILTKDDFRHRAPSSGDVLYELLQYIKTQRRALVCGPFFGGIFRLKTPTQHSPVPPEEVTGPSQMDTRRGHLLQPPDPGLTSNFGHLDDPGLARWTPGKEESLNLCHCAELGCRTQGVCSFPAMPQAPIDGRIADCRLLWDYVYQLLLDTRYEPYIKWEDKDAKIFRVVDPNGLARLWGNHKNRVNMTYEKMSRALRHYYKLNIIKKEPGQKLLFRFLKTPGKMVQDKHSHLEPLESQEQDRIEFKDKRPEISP
# In short: as §1
# ELF5 = target: T11, ELF5 (Homo sapiens, UniProt Q9UKW6-2 1-255); details: protein: recombinant; tags: N-terminal GST; dsDNA, one strand shown
# T11 sequence: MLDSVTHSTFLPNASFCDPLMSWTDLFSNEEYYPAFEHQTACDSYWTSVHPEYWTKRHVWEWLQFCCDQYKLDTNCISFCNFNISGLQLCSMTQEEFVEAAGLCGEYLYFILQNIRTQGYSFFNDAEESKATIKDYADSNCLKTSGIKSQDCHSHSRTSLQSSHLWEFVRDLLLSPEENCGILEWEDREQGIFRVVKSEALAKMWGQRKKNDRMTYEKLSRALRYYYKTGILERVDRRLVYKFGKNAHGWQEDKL
# In short: as §1
# ETV3 = target: T12, ETV3 (Homo sapiens, UniProt P41162-2 1-143); details: protein: recombinant; tags: N-terminal GST; dsDNA, one strand shown
# T12 sequence: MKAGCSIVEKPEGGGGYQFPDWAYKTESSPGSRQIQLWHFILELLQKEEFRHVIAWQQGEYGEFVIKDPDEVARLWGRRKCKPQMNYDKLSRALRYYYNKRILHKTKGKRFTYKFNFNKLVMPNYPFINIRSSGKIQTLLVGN
# In short: as §1
# ETV6 = ETV6 (Homo sapiens, UniProt P41212 1-452); details: protein: recombinant; tags: N-terminal GST; dsDNA, one strand shown
# Chain of ETV6 (P41212 whole entry): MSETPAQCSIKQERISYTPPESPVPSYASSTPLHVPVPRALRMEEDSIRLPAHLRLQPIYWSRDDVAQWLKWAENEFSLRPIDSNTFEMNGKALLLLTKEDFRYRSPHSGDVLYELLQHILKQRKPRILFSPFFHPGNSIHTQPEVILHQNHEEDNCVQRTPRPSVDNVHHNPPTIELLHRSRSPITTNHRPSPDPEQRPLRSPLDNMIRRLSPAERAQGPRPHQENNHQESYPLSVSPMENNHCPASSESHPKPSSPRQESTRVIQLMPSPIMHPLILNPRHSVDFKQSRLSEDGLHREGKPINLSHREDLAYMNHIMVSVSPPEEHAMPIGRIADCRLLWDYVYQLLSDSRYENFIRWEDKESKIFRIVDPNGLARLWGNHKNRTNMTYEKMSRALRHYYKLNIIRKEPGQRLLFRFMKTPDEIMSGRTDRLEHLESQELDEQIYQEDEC
# In short: as §1
sequence,measurement,setting,value
CTTTAA,binding signal,FEV,"1.23 fold enrichment (6-mer frequency, TF over GST control)"
same,binding signal,ETV5,"1.24 fold enrichment (6-mer frequency, TF over GST control)"
same,binding signal,HSF1,"1.58 fold enrichment (6-mer frequency, TF over GST control)"
same,binding signal,SPIC,"1.36 fold enrichment (6-mer frequency, TF over GST control)"
same,binding signal,ELF4,"1.26 fold enrichment (6-mer frequency, TF over GST control)"
same,binding signal,ELK4,"1.28 fold enrichment (6-mer frequency, TF over GST control)"
same,binding signal,ETV2,"1.27 fold enrichment (6-mer frequency, TF over GST control)"
same,binding signal,ELF3,"1.39 fold enrichment (6-mer frequency, TF over GST control)"
same,binding signal,CRX,"2.25 fold enrichment (6-mer frequency, TF over GST control)"
same,binding signal,ETV1,"1.3 fold enrichment (6-mer frequency, TF over GST control)"
same,binding signal,ERF,"1.32 fold enrichment (6-mer frequency, TF over GST control)"
same,binding signal,ETV3L,"1.34 fold enrichment (6-mer frequency, TF over GST control)"
same,binding signal,ETS2,"1.33 fold enrichment (6-mer frequency, TF over GST control)"
same,binding signal,SPDEF,"1.28 fold enrichment (6-mer frequency, TF over GST control)"
same,binding signal,ETV7,"1.2 fold enrichment (6-mer frequency, TF over GST control)"
same,binding signal,ELF5,"1.32 fold enrichment (6-mer frequency, TF over GST control)"
same,binding signal,ETV3,"1.23 fold enrichment (6-mer frequency, TF over GST control)"
same,binding signal,ETV6,"1.23 fold enrichment (6-mer frequency, TF over GST control)"
